Assay results reported in PubChem BioAssay (NCATS).
“And” between values parts separate entries of the source, which are not always exact repeats. Identical values can stand only once. Inconclusive results are not listed. Entries that show only a call come without a potency. Where a structure was tested more than once in an assay, its records may differ in their call. The source made the active and inactive calls. Calls follow the shape of the dose curve; as a rule, active = well fitted curve in the direction sought with a large enough effect; inconclusive = small, poorly fitted or top-dose-only effect, or another doubt; inactive = no such curve, though single readings can be large; an effect the other way counts as inactive or inconclusive.

Experiments:
[1] = Viability qHTS for spleen associated tyrosine kinase inhibitor (SYKi) naive MV4-11 cells (AID 1963823); also: nearly all actives have a fitted effect of over 40% in size
Outline: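 In this viability screen, compounds acted on SYK inhibitor naive MV4-11 cells for three days (72 hr, 37 C). Remaining viable cells were measured by CellTiter-Glo luminescence following a 10 min room-temperature development.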

[2] = Viability qHTS for spleen associated tyrosine kinase inhibitor (SYKi) drug resistant MV4-11 cells (AID 1963824); also: nearly all actives have a fitted effect of over 35% in size
Outline: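 CellTiter-Glo luminescence, read 10 min after reagent addition, reports viability after a 72 hr compound exposure. Cells are an MV4-11 line made resistant to SYK inhibition, seeded at 500 per well onto compound-containing plates.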

[3] = Quantitative highthroughput screen to assess conditional lethalithy of NOMO1 cells grown in RPMI1640 with untreated serum (RPMI+s) (AID 1963876); also: nearly all actives have a fitted effect of over 35% in size
Outline: (§1)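 Each medium arm—HPLM with 10% dialyzed FBS, or RPMI1640 with 5 mM glucose and 10% untreated or dialyzed FBS—was screened against an 11-point, 3-fold compound titration for 48 h at 37 °C, with CellTiter-Glo luminescence as endpoint.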

[4] = Quantitative highthroughput screen to assess conditional lethalithy of NOMO1 cells grown in RPMI1640 with dialyzed fetal bovine serum (RPMI+ds) (AID 1963877); also: nearly all actives have a fitted effect of over 30% in size; as to Viability: series mostly up to about 46 µM
Outline: as §1

[5] = Quantitative highthroughput screen to assess conditional lethalithy of P12 Ichikawa cells grown in Human Plasma-Like Medium with dialyzed fetal bovine serum (HPLM+ds) (AID 1963879); conditions: Potency: viability; also: nearly all actives have a fitted effect of over 35% in size; as to Viability: series mostly up to about 46 µM
Outline: as §1

[6] = Quantitative highthroughput screen to assess conditional lethalithy of P12 Ichikawa cells grown in RPMI1640 with dialyzed fetal bovine serum (RPMI+ds) (AID 1963880); conditions: Potency: P12-Ichikawa viability; also: nearly all actives have a fitted effect of over 35% in size
Outline: as §1

[7] = Quantitative highthroughput screen to assess conditional lethalithy of P12 Ichikawa cells grown in RPMI1640 with untreated serum (RPMI+s) (AID 1963881); conditions: Potency: viability; also: nearly all actives have a fitted effect of over 35% in size; as to Viability: series mostly up to about 46 µM
Outline: as §1

[8] = Quantitative highthroughput screen to assess conditional lethalithy of SEM cells grown in RPMI1640 with unreated serum (RPMI+s) (AID 1963883); also: nearly all actives have a fitted effect of over 35% in size
Outline: as §1

[9] = Cellular viability qHTS for adrenocortical cancer (ACC) cell line SW-13 (AID 1963989); conditions: SW-13 ACC cells viability, CellTiter-Glo, 48 h; activity (max response): stronger effect = lower value; also: nearly all actives have a fitted effect of over 65% in size;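 as to activity (max response): cells grown in serum-free medium with ITS supplement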
Outline: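 Viability was read as CellTiter-Glo luminescence after 48 h compound treatment (up to 46 uM final) of SW-13 cells grown serum-free; titration curves were fit with a four-parameter logistic model to give IC50 and efficacy.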

[10] = Cellular viability qHTS for adrenocortical cancer (ACC) cell line NCI-H295R (AID 1963990); also: nearly all actives have a fitted effect of over 60% in size
Outline: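 CellTiter-Glo ATP luminescence, read 48 h after compound addition, measured viability of NCI-H295R adrenocortical cells grown serum-free with ITS. Final concentrations spanned up to 46 uM. Data normalized to DMSO and doxorubicin, fitted for IC50 and maximal response.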

[11] = Quantitative highthroughput screen to assess conditional lethalithy of SEM cells grown in Human Plasma-Like Medium with dialyzed fetal bovine serum (HPLM+ds) (AID 1963882); also: nearly all actives have a fitted effect of over 35% in size; as to Viability: series mostly up to about 46 µM
Outline: as §1

[12] = Quantitative highthroughput screen to assess conditional lethalithy of SEM cells grown in RPMI1640 with dialyzed fetal bovine serum (RPMI+ds) (AID 1963884); also: nearly all actives have a fitted effect of over 35% in size; as to Viability: series mostly up to about 46 µM
Outline: as §1
Potency is read from the fitted curve at half-maximal effect.

SMILES	Potency [1]	Potency [2]	Potency [3]	Potency [4]	Potency [5]	Potency [6]	Potency [7]	Potency [8]	activity (max response) [9]	Potency [10]	Potency [11]	Potency [9]	Potency [12]
CC(C)C[C@@H](N)[C@H](O)C(=O)N[C@H](C(=O)N[C@H](C(=O)N[C@@H](CC(=O)O)C(=O)O)C(C)C)C(C)C	inactive	inactive	inactive	inactive	inactive	inactive	inactive	inactive	-8.42% (inactive)	inactive			
CC(C)(C)Cn1c(N)nc2ccc(-c3[nH]c(C(C)(C)C)nc3-c3ccc(F)cc3)nc21	16.6 µM (active)	461 nM (active) and 14.8 µM (active)	inactive	inactive	inactive	inactive	inactive				inactive	25.1 µM (active)	
COc1ccc2c(Oc3ccc(NC(=O)c4c(C)n(CC(C)(C)O)n(-c5ccccc5)c4=O)cc3F)ccnc2c1	0.0934 µM (active)	148 nM (active)	inactive	18700 nM (active)	inactive	inactive	inactive	3320 nM (active)					
NC(=O)c1ccc2nc(-c3ccc(Oc4ccc(Cl)cc4)cc3)[nH]c2c1	5.17 µM (active)	2.95 µM (active) and 8.2 µM (active)	inactive	inactive	inactive	inactive				25.1 µM (active)		28.2 µM (active)	
NCC(=O)Nc1ccc(-n2nc(C(F)(F)F)cc2-c2ccc3c(ccc4ccccc43)c2)cc1	5.8 µM (active) and 5.9 µM (active)	2.91 µM (active) and 4.68 µM (active)	inactive	9350 nM (active)	2960 nM (active)	2960 nM (active)					inactive		
O=C(O)CCNc1cc(N2CCc3ccccc3CC2)nc(-c2ccccn2)n1	inactive	inactive	inactive	inactive	inactive			inactive	0.209% (inactive)	inactive	inactive		inactive
COc1cc(C(C)C)c2c(c1)S(=O)(=O)N(COc1cc(=O)n3cccc(OCCN4CCCCC4)c3n1)C2=O	20.9 µM (active)	11800 nM (active)	inactive	inactive	inactive		inactive	inactive		17.8 µM (active)	inactive		inactive
CCOC(=O)c1ccc(OC(=O)CCCCCN=C(N)N)cc1	inactive	inactive	3320 nM (active)	3320 nM (active)	1870 nM (active)		7430 nM (active)		3.73% (inactive)	inactive			
NCCCC(N)(C(=O)O)C(F)F (configuration not stated)	inactive	inactive	inactive	inactive		inactive	inactive	inactive	1.41% (inactive) and -0.581% (inactive)	inactive	inactive		inactive
COc1ccc2c(Oc3ccc(NC(=O)c4c(C)n(CC(C)(C)O)n(-c5ccccc5)c4=O)nc3)ccnc2c1	0.166 µM (active)	332 nM (active)	inactive	inactive	inactive				-3.94% (inactive)	inactive			
CC(C)(C)c1cnc(CSc2cnc(NC(=O)C3CCNCC3)s2)o1	0.296 µM (active)	332 nM (active)	1050 nM (active)	935 nM (active)	166 nM (active)		1180 nM (active)	935 nM (active)		7.94 µM (active)	662 nM (active)	0.631 µM (active)	833 nM (active)
Cc1cc2c(s1)Nc1ccccc1N=C2N1CCN(C)CC1	20.6 µM (active)	23100 nM (active)	inactive	inactive	inactive	inactive		inactive	-7.86% (inactive)	inactive	inactive		inactive
COc1cccc2c1C(=O)c1c(O)c3c(c(O)c1C2=O)C[C@@](O)(C(=O)CO)C[C@@H]3O[C@H]1C[C@H](N)[C@H](OC2CCCCO2)[C@H](C)O1 (some centres not stated)	105 nM (active) and 74.2 nM (active)	118 nM (active) and 59 nM (active)	inactive	inactive	inactive	inactive	inactive			794 nM (active) and 8.91 µM (active)		3.16 µM (active) and 5.01 µM (active)	inactive
S=P(N1CC1)(N1CC1)N1CC1	inactive and 6.61 µM (active)	3320 nM (active)	inactive	inactive	inactive	inactive	inactive		10.4% (inactive)				
O=C1NC(=O)C(c2cnc3ccccn23)=C1c1cn2c3c(cc(F)cc13)CN(C(=O)N1CCCCC1)CC2	231 nM (active) and 833 nM (active)	51.7 nM (active) and 372 nM (active)	inactive	inactive	588 nM (active)			18.6 nM (active)		25.1 µM (active)	20.9 nM (active)		16.6 nM (active)
